The full ranking holds about 18,000 sequences; the median of “log2 normalized intensity” is about 0.39, and the highest 2% start at about 6.6. For the sample, the highest values were picked, then their nearest neighbours and some sequences at random.
Target: T1, HNF4alpha2 (COS-7 nuclear extract) (Homo sapiens, UniProt P41235 1-474)
T1 sequence: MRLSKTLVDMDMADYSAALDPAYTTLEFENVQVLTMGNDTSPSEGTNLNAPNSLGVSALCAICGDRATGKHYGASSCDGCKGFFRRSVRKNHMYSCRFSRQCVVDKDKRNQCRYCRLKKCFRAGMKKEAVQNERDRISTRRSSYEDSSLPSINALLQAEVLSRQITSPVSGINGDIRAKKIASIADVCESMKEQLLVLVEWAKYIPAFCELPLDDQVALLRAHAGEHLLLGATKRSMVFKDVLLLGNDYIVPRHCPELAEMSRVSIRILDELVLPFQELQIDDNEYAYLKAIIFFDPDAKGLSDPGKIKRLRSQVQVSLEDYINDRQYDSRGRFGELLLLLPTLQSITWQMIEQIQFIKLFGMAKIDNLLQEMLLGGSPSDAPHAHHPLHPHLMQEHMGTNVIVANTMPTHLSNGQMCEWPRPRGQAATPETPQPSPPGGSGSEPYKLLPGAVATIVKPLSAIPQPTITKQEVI
Experiment: protein-binding microarray; COS-7 nuclear extract on double-stranded Agilent 4x180k PBM; binding buffer, salt, pH and temperature not given in the material; high values mean tight binding
Conditions: chain copies: 2; label: 3' end of strand 1 on the slide; dsDNA, one strand shown
Summary of the method: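 The binding signal is Agilent software's gProcessedSignal after background correction and normalization. Arrays were a custom Agilent SurePrint G3 4x180k design of double-stranded ~60-nt oligonucleotides with ~44,000 test sequences in quadruplicate, probed with nuclear extracts of COS-7 cells transiently expressing a human HNF4α isoform. Scans were made at 2-µm resolution on an Agilent G2565CA scanner.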

Sequence | binding signal [log2 normalized intensity]
AAGCAATGGCTACCAAGGAGTGGACTGTTCGCCTAGGGAGATTAGAGTATCGGTCGA | 1.7
TTACTGGACTTGATCCATTCTACCCCTGTGGCCTAGGGAGATTAGAGTATCGGTCGA | 2.73
ACAGGGCTTGGGGTGGGGTTGGAGTCCAGAGCCTAGGGAGATTAGAGTATCGGTCGA | 1.25
TCATTCCCCTAGTATATTGGCTTGGCTGTGGCCTAGGGAGATTAGAGTATCGGTCGA | 2.58
TCTTTGCCCTCTTGGTATCAGCTTTGAGACGCCTAGGGAGATTAGAGTATCGGTCGA | 1.42
TGGGTTCAAAGGTCAGAAAAAGCTGACGCCGCCTAGGGAGATTAGAGTATCGGTCGA | 6.84
TCTGCAGACATGGACTCTGGGATCTCAGGGGCCTAGGGAGATTAGAGTATCGGTCGA | 1.24
CAAGAATACGGATTCTTAAGGGCAAAGGTTGCCTAGGGAGATTAGAGTATCGGTCGA | 5.88
ATTTCTAGGTTTGATCTTTGCCCTACAATTGCCTAGGGAGATTAGAGTATCGGTCGA | 5.51
GAACTGAAAGAGACCTTTGACATCACCTAAGCCTAGGGAGATTAGAGTATCGGTCGA | 2.04
CATGCAATCACACTAATCTGTCAGAAAACCGCCTAGGGAGATTAGAGTATCGGTCGA | -0.731
TATGCCCCCCCACCCCACACACACACAGCAGCCTAGGGAGATTAGAGTATCGGTCGA | 6.17
TGTCGTTTGCTTAGTCTTATCTGAGGTGCCGCCTAGGGAGATTAGAGTATCGGTCGA | 0.932
TGCCCCAGGAATGCCTTTTCTTTCATGTTGGCCTAGGGAGATTAGAGTATCGGTCGA | 1.43
CACTGCACCTGCCTGAACAAGTCCAGTGACGCCTAGGGAGATTAGAGTATCGGTCGA | -0.89
TTCCCTAAGATTCTGGTCAAAGGTCAATGAGCCTAGGGAGATTAGAGTATCGGTCGA | 7.36
CTGGAAATGTTTGTAGGGACTTTGACCCCTGCCTAGGGAGATTAGAGTATCGGTCGA | 9.92
ATACAGAATCAATGCCTGATTCCAAAGTCCGCCTAGGGAGATTAGAGTATCGGTCGA | 5.95
GGAATGAGCAGGAACCTTGTGGTGGTGAAAGCCTAGGGAGATTAGAGTATCGGTCGA | 1.01
TCTGCACAAAATACAAGTCGTAAAGACCTTGCCTAGGGAGATTAGAGTATCGGTCGA | 0.709
GGGCAAATCTGAGGTCAAAGCTGTCAGAGAGCCTAGGGAGATTAGAGTATCGGTCGA | -0.198
TCTCTGGCTTGATCCCTGAACTTTGCTCCCGCCTAGGGAGATTAGAGTATCGGTCGA | 7.97

Sequence | binding signal [log2 normalized intensity]
TGCACAACGACCCTTGCTCTGTTTTCTGACGCCTAGGGAGATTAGAGTATCGGTCGA | 1.89
CAACTGGTATGTTAGATTAGTGTGCAGCTTGCCTAGGGAGATTAGAGTATCGGTCGA | 0.891
CTTTGACACAGGCGACCTTCGCTCGGCTCGGCCTAGGGAGATTAGAGTATCGGTCGA | 3.46
GCTTATGCATGGGAGATCTTCAGTAAGAGGGCCTAGGGAGATTAGAGTATCGGTCGA | -0.283
CCTGATGACAACTGAATGTGACCTTTTGGAGCCTAGGGAGATTAGAGTATCGGTCGA | 5.25
CAGTGGTAATGGAGCTGAAACTATAAACTTGCCTAGGGAGATTAGAGTATCGGTCGA | -0.653
GACTCCAGTGATCTTATCGCCTAGTACTCCGCCTAGGGAGATTAGAGTATCGGTCGA | -0.841
CCTTTTTGGAATGTGTTTGCATGACTCATAGCCTAGGGAGATTAGAGTATCGGTCGA | 1.77
GTGTGCAATTAGAGCAAAGGTTACTGCAGAGCCTAGGGAGATTAGAGTATCGGTCGA | 2.62
TTCCTGCATTAACATCAACATGGACTTTGAGCCTAGGGAGATTAGAGTATCGGTCGA | 8.62
TTCCCTTGTTTACCTTGGTGTTTCTTTGATGCCTAGGGAGATTAGAGTATCGGTCGA | 1.68
AAAGGCTGTCACACTTGCCCTTTGCCCTCAGCCTAGGGAGATTAGAGTATCGGTCGA | 8.34
TGAGTCTGGTGTTTCCCTGTTTGCTTCTGCGCCTAGGGAGATTAGAGTATCGGTCGA | 0.819
CAGCAATCACCTACCCCCAGATTCTCTGTTGCCTAGGGAGATTAGAGTATCGGTCGA | 2.35
AGAGAGTTCTATGGGATGACCTTTGAGCAAGCCTAGGGAGATTAGAGTATCGGTCGA | 6.93
GTTCTATGGGATGACCTTTGAGCAATAGGAGCCTAGGGAGATTAGAGTATCGGTCGA | 5.15
AGGGATTCCTGAAGATCGCAGACTTTGGACGCCTAGGGAGATTAGAGTATCGGTCGA | 5.66
ATTATCTGCTTTTATGACCTTTGACTGCAGGCCTAGGGAGATTAGAGTATCGGTCGA | 6.64
TCTCAAAAGTTTTTCCCTTCTGTTAGAATGGCCTAGGGAGATTAGAGTATCGGTCGA | -0.592
GGGCCATGACCTTTACCCCCATTTGGTAATGCCTAGGGAGATTAGAGTATCGGTCGA | 6.29
CCCTCTGAGTGTTTGACCTTTCACCCAGAAGCCTAGGGAGATTAGAGTATCGGTCGA | 6.42

Source: article PMC10726135, “HNF4α isoforms regulate the circadian balance between carbohydrate and lipid metabolism in the liver”
